Source: PubChem BioAssay (NCATS)
Unmarked numbers belong to inactive results. No rule for the calls is given here.

Tested on: HIV-1 nucleocapsid protein NCp7 (binding to TG oligonucleotide)
Test: HIV Nucleocapsid (AID 346);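 also: potency is for inhibitors that block NC binding and lower polarization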
Details: HIV-1 NC / fluorescein-TGTGTGTG probe, fluorescence polarization
In short: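 Reagents dispensed (10 nM TG4xF, 100 nM HIV-1 NC), plates spun, compounds pin-transferred, then incubated 1 hr at room temperature before FP imaging. Buffer: Hepes pH 7.5, 250mM NaCl, 1uM ZnCl2, 100 uM TCEP, 5 mM 2-mercaptoethanol.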
Potency is read from the fitted curve at half-maximal effect.

Q: For CC(=O)N1CCC[C@@]2(CCN(c3ncccn3)C2)C1, which Potency is on record?
A: Its Potency is > 20 µM.

Q: For Cn1cccc1C(=O)N1CCC2(CCN(Cc3nccs3)CC2)CC1, which Potency is on record?
A: The Potency was > 20 µM.

Q: For CC(C)CN1CCCC2(CCN(C(=O)c3csnn3)CC2)C1, which Potency is on record?
A: The Potency was > 20 µM.

Q: For CN(C)Cc1ccccc1-c1nc(NCc2cccs2)c2ccccc2n1, which Potency is on record?
A: The Potency was > 20 µM.

Q: How did the Potency turn out when O=c1cnc2cnc(N3CCOCC3)nc2n1CCc1ccccc1 was run?
A: Its Potency is > 20 µM.

Q: Which Potency does the source give for Cc1nc2cnc(OCc3ccccc3)nc2n(C)c1=O here?
A: Its Potency is > 20 µM.

Q: Which Potency does the source give for Cn1cccc1C(=O)N1CCC2(CC1)CCN(c1ccccc1)CC2 here?
A: The Potency was > 20 µM.

Q: With Cn1c(=O)c(-c2ccccc2)nc2cncnc21 as the compound, how does the Potency read?
A: Its Potency is > 20 µM.

Q: How did the Potency turn out when Cn1c(=O)c(-c2ccccc2)nc2cnc(Oc3ccccc3)nc21 was run?
A: Its Potency is > 20 µM.

Q: O=C(c1ccco1)N1CCC2(CC1)CN(c1ncccn1)C2 was tested. Which Potency did it give?
A: The Potency was > 20 µM.

Q: COc1cccc(-c2ccc3ncnc(NCc4ccccc4OC)c3c2)c1 was tested. Which Potency did it give?
A: Its Potency is > 20 µM.

Q: Which Potency does the source give for COc1ccc2[nH]cc(CCNc3nc(-c4ccccc4CN(C)C)nc4ccccc34)c2c1 here?
A: Its Potency is > 20 µM.

Q: With Cc1nc2cnc(Oc3ccccc3)nc2n(-c2ccccc2)c1=O as the compound, how does the Potency read?
A: The Potency was > 20 µM.

Q: c1cncc(CNc2nc(-c3ccoc3)nc3ccccc23)c1 was tested. Which Potency did it give?
A: The Potency was > 20 µM.

Q: COc1ccccc1CNc1cc(-c2cccc(C#N)c2)ncn1 was tested. Which Potency did it give?
A: The Potency was > 20 µM.

Q: COCCNc1ccnc(-c2ccccc2C)n1 was tested. Which Potency did it give?
A: The Potency was > 20 µM.

Q: Which Potency does the source give for CC(C)NC(=O)N1CCC2(CC1)CCN(C(=O)c1cccc(F)c1)CC2 here?
A: Its Potency is > 20 µM.

Q: With COc1ccccc1CNc1ncnc2ccc(-c3ccccc3OC)cc12 as the compound, how does the Potency read?
A: Its Potency is > 20 µM.

Q: With COc1ccc(-n2c(=O)c(-c3ccc(F)cc3)nc3cnc(OC)nc32)cc1 as the compound, how does the Potency read?
A: The Potency was > 20 µM.

Q: CN(C)Cc1ccccc1-c1ccc2ncnc(NC3CC3)c2c1 was tested. Which Potency did it give?
A: The Potency was > 20 µM.

Q: Which Potency does the source give for O=c1c(-c2cccc(F)c2)nc2cncnc2n1Cc1ccccc1 here?
A: Its Potency is > 20 µM.

Q: How did the Potency turn out when COc1ncc2nc(CCc3ccccc3)c(=O)n(CCC#N)c2n1 was run?
A: Its Potency is > 20 µM.

Q: With Cc1cnc(CNc2ncnc3ccc(-c4ccccc4Cl)cc23)cn1 as the compound, how does the Potency read?
A: Its Potency is > 20 µM.

Q: With c1nc(N2CCNCC2)c2cc(-c3ccoc3)ccc2n1 as the compound, how does the Potency read?
A: The Potency was > 20 µM.

Q: Clc1ccccc1-c1ccc2ncnc(NCCN3CCOCC3)c2c1 was tested. Which Potency did it give?
A: Its Potency is > 20 µM.

Q: With CN(Cc1ccco1)c1nc(-c2ccccc2Cl)nc2ccccc12 as the compound, how does the Potency read?
A: The Potency was > 20 µM.

Q: COc1ncc2nc(-c3ccc(Cl)cc3)c(=O)n(C[C@H]3CCCO3)c2n1 was tested. Which Potency did it give?
A: The Potency was > 20 µM.

Q: COC(=O)N1CCC2(CCCN(Cc3nccs3)C2)CC1 was tested. Which Potency did it give?
A: The Potency was > 20 µM.

Q: How did the Potency turn out when Cc1noc(C)c1-c1cc(NCc2cccs2)ncn1 was run?
A: Its Potency is > 20 µM.

Q: For O=S(=O)(c1ccccc1)N1CCC2(CC1)CN(Cc1nccs1)C2, which Potency is on record?
A: The Potency was > 20 µM.

Q: For O=C(Nc1cccc(F)c1)N1CC[C@@]2(CCCN(C(=O)c3csnn3)C2)C1, which Potency is on record?
A: The Potency was > 20 µM.

Q: Cc1noc(C)c1C(=O)N1CCC2(CCCN(c3ccccn3)C2)CC1 was tested. Which Potency did it give?
A: The Potency was > 20 µM.

Q: How did the Potency turn out when COc1cccc(-c2nc(NC3CCNCC3)c3ccccc3n2)c1 was run?
A: The Potency was > 20 µM.

Q: How did the Potency turn out when CN(C)c1ncc2nc(-c3cc(F)cc(F)c3)c(=O)n(CCC#N)c2n1 was run?
A: Its Potency is > 20 µM.

Q: How did the Potency turn out when Cc1cnc(CNc2nc(-c3ccccc3C(F)(F)F)nc3ccccc23)cn1 was run?
A: Its Potency is > 20 µM.

Q: For COc1ccc(-c2nc3cnc(Nc4cccc(OC)c4)nc3n(C3CC3)c2=O)cc1, which Potency is on record?
A: Its Potency is 15.7 µM.

Q: O=C(c1cccc(F)c1)N1CCC[C@@]2(CCN(c3cccc(-c4ccccc4)c3)C2)C1 was tested. Which Potency did it give?
A: Its Potency is > 20 µM.

Q: How did the Potency turn out when Cn1cccc1C(=O)N1CCC2(CCCN(c3ccncc3)C2)CC1 was run?
A: Its Potency is > 20 µM.

Q: How did the Potency turn out when CS(=O)(=O)N1CCC2(CCCN(c3ccncc3)C2)CC1 was run?
A: The Potency was > 20 µM.

Q: For N#Cc1cccc(NC(=O)N2CCCC3(CCN(C(=O)c4cnccn4)CC3)C2)c1, which Potency is on record?
A: Its Potency is > 20 µM.
